Screening results as filed in PubChem BioAssay.
NOMO-1 viab: NOMO-1 AML cell viability reduction, primary screen, STK33 inhibitor project, CellTiter-Glo luminescence | hit rate 7.5% among 37,000 | inhibition, % (test concentration not listed) | NOMO-1 AML viability, 72 h; in the data active means inhibition above about 80%; inconclusive means no clear call, values can overlap the other calls
MITF inhib: inhibitors of MITF, primary screen, MITF inhibitor project, cell-based, luminescence; hit rate 0.28% among 37,000; TRPM1 promoter luciferase, 24 h; inhibition, % (no concentration beside the values); in the data active means inhibition above about 85%; inconclusive means no clear call, values can overlap the other calls; inactive means below about 68%;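 further: human melanocyte line stably carrying TRPM1 promoter luciferase reporter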
Shh pathway inh: Hedgehog pathway signaling inhibitors, primary screen, luminescence, Shh-LIGHT2 cells, Gli-luciferase; Shh-LIGHT2 Gli-luciferase reporter, 30 h; inhibition, % (test concentration not listed); hit rate 2.1% among 22,000;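 active means mean inhibition across valid replicates above about 65%, limit read from the data; inconclusive means mean under the limit, yet half or more replicates past it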;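 further: pathway switched on by Shh-conditioned medium diluted 1 in 25 in low serum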
PD-1 reversal: activators reversing PD-1 mediated T-cell inhibition, primary screen, luminescence, primary human CD4 T cells, PD-L1 beads | AID 2316, 2010 | 29,000 tested, under 10 active | CellTiter-Glo 96 h | activation, % (no concentration beside the values); call rule not given here;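 further: 0% = median vehicle wells and 100% = positive control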
Active calls of the source: *. Shown are actives, neighbours in structure and some others; about 8.1% of the full set was active somewhere.

For CNC(=O)c1c(N)sc2c1CCCCC2 the results were NOMO-1 viab 126.3*, MITF inhib -10.1, Shh pathway inh -22.8 and PD-1 reversal -1.2.
COc1cccc2c1C(c1ccc3c(c1O)C(=O)CC(C)C3O)OC2=O (stereo not given) was read as NOMO-1 viab 5.4, MITF inhib -7.4, Shh pathway inh 1.3 and PD-1 reversal 0.8.
For CC1(O)CC(=O)c2c(ccc3c2C(=O)c2cccc(O)c2C3=O)C1 (stereo not given) the results were NOMO-1 viab 95.2*, MITF inhib 11.0, Shh pathway inh -28.8 and PD-1 reversal 0.4.
For Cc1ccc(S(=O)(=O)Nc2ccc3c(c2)C(=O)N([C@@H](C)CO)C[C@@H](C)[C@@H](CN(C)Cc2ccc(-c4ccccc4)cc2)O3)cc1 the results were NOMO-1 viab 101.0*, MITF inhib -5.7, Shh pathway inh -33.2 and PD-1 reversal -0.6.
For CC(C)NC(=O)Nc1cccc2c1O[C@@H](CN(C)Cc1ccc(C(=O)Nc3ccccc3N)cc1)[C@@H](C)CN([C@@H](C)CO)C2=O the results were NOMO-1 viab 141.1*, MITF inhib 19.1 and PD-1 reversal -2.2.
CC[C@H]1C(=O)CC2C3CCC4C[C@@H](O)[C@]5(O)C[C@]4(CO5)C3CC[C@@]21C (stereo not given in full) was read as Shh pathway inh -12.9.
Screening CC(C)NC(=O)Nc1ccc2c(c1)C(=O)N([C@@H](C)CO)C[C@@H](C)[C@@H](CN(C)Cc1ccc3c(c1)OCO3)O2 returned NOMO-1 viab -2.6, MITF inhib -11.3 and PD-1 reversal 1.2.
For C[C@H](CO)N1C[C@H](C)[C@H](CN(C)Cc2ccc(C(=O)Nc3ccccc3N)cc2)Oc2c(NC(=O)Nc3ccc(F)cc3)cccc2C1=O the results were NOMO-1 viab 97.1*, MITF inhib 4.1 and PD-1 reversal 0.1.
Screening COc1ccc(S(=O)(=O)Nc2cccc3c2O[C@H](CN(C)Cc2ccc(C(=O)Nc4ccccc4N)cc2)[C@H](C)CN([C@H](C)CO)C3=O)cc1 returned NOMO-1 viab 128.1*, MITF inhib 7.3 and PD-1 reversal -1.1.
For COc1ccc(N(CC(=O)Nc2ccc(Br)c(Cl)c2)S(C)(=O)=O)cc1Cl the results were NOMO-1 viab 29.3, MITF inhib 6.9 and PD-1 reversal -0.1.
Screening C[C@H]1CN([C@@H](C)CO)C(=O)Cc2cc(NC(=O)Nc3ccc4c(c3)OCO4)ccc2O[C@H]1CN(C)Cc1ccc(Cl)c(Cl)c1 returned NOMO-1 viab 113.4*, MITF inhib 11.2 and PD-1 reversal 2.1.
Screening COc1ccc(NC(=O)Nc2ccc3c(c2)C(=O)N([C@H](C)CO)C[C@H](C)[C@H](CN(C)Cc2ccc4c(c2)OCO4)O3)cc1 returned NOMO-1 viab 97.2* and MITF inhib 8.2.
Cn1c(/C=C/C=C/N2CCCC2)nc2ccccc2c1=O was read as NOMO-1 viab 120.5*, MITF inhib -13.4, Shh pathway inh -3.3 and PD-1 reversal -1.5.
For COc1ccc(C(Nc2cccc(C)n2)c2ccc3ccc(C)nc3c2O)c(OC)c1OC (stereo not given) the results were NOMO-1 viab 96.3*, MITF inhib 10.8 and PD-1 reversal -13.0.
For CCOc1ccc(-n2c(SCC(=O)c3ccc(Br)cc3)nnc2-c2cccnc2)cc1 the results were NOMO-1 viab 20.7, MITF inhib 1.7 and PD-1 reversal -3.3.
For Cc1cccc(OC(=O)C(Cc2ccccc2)N2C(=O)C3C4CCC(C4)C3C2=O)c1C (stereo not given) the results were NOMO-1 viab 37.4, MITF inhib 20.9 and PD-1 reversal -3.4.
For CC(C)NC(=O)Nc1ccc2c(c1)C(=O)N([C@H](C)CO)C[C@H](C)[C@H](CN(C)Cc1ccc3c(c1)OCO3)O2 the results were NOMO-1 viab 93.3* and MITF inhib -1.5.
`COc1ccc(C(=O)C(C)Oc2ccc(NC(=O)c3cccc(OC)c3)cc2)cc1` (stereo not given) gave NOMO-1 viab 124.5*, MITF inhib 44.9 and PD-1 reversal -5.3.
Screening CC1(C)Cc2nc3nc(SCC(=O)c4ccc(Br)cc4)n(-c4ccccc4)c(=O)c3cc2CO1 returned NOMO-1 viab 43.8, MITF inhib 14.8 and PD-1 reversal -3.8.
`C[C@H](CO)N1C[C@H](C)[C@H](CN(C)Cc2ccc(C(F)(F)F)cc2)Oc2ccc(NS(=O)(=O)c3ccccc3)cc2C1=O` gave NOMO-1 viab 28.9, MITF inhib -0.4, Shh pathway inh 10.6 and PD-1 reversal -2.7.
`CC(Oc1ccccc1)C(=O)O` (stereo not given) gave NOMO-1 viab 32.4, MITF inhib -0.8, Shh pathway inh -9.0 and PD-1 reversal -0.1.
Cc1noc(C)c1S(=O)(=O)Nc1cccc2c1O[C@H](CN(C)S(=O)(=O)c1ccc(Cl)cc1)[C@H](C)CN([C@@H](C)CO)C2=O was read as NOMO-1 viab 77.6, MITF inhib 14.9 and Shh pathway inh -58.2.
Screening COc1ccc(S(=O)(=O)N(C)C[C@H]2Oc3c(NC(=O)Nc4ccc(C(F)(F)F)cc4)cccc3C(=O)N([C@@H](C)CO)C[C@@H]2C)cc1 returned NOMO-1 viab 112.3*, MITF inhib -23.1, Shh pathway inh -91.9 and PD-1 reversal 2.0.
For Cc1ccnc(NC(c2cccc(F)c2)c2ccc3ccc(C)nc3c2O)c1 (stereo not given) the results were NOMO-1 viab 115.8* and MITF inhib 53.7.
Screening CCc1cccc(OCC(=O)Nc2ccc(OC)cc2[N+](=O)[O-])c1 returned NOMO-1 viab 10.7 and MITF inhib -81.6.
`COC(=O)c1ccc(NC(=O)CSc2nnc(C)s2)cc1` gave NOMO-1 viab 18.7, MITF inhib -11.3 and PD-1 reversal 2.0.
Screening COc1ncccc1C(=O)Nc1ccc(F)cc1F returned NOMO-1 viab 4.1, MITF inhib -5.9, Shh pathway inh -22.4 and PD-1 reversal -0.5.
